Measured values taken from the supplement of paper PMC6555819.

Legend:
Experiment in all cases: PBM binding z-score (relative to random genomic background probes); higher = stronger binding; sequences stand for … in GC…GCGATTGACAGCGTAGAATGAAGG
[1] = tested on: PPARg:RXRa DBDmut IVT, anti-RXR (DBD mutation: RXRa K156A/R161A, NR concentration 270 nM, RXRa partner concentration 90 nM)
In short: (§1)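 Binding z-scores take random background probes as their reference. They come from custom Agilent 4×180K protein-binding microarrays incubated 1 h with ligand-free nuclear receptor dimers, with antibodies against each partner (one per run) detecting binding. Scanned fluorescence was regression-normalized.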

[2] = tested on: PPARg:RXRa IVT, anti-PPARg (NR concentration 270 nM, RXRa partner concentration 90 nM)
In short: as §1

[3] = tested on: PPARg DBDmut:RXRa IVT, anti-PPARg (DBD mutation: PPARg1 K132A/R137A, NR concentration 270 nM, RXRa partner concentration 90 nM)
In short: as §1

[4] = tested on: PPARg DBDmut IVT, anti-PPARg (DBD mutation: PPARg1 K132A/R137A, NR concentration 270 nM)
In short: as §1

[5] = tested on: PPARg homodimer (NR concentration 180 nM)
In short: as §1

[6] = tested on: PXR:RXRa (NR concentration 270 nM, RXRa partner concentration 90 nM)
In short: as §1

[7] = tested on: PXR homodimer (NR concentration 270 nM)
In short: as §1

[8] = tested on: RARa:RXR (NR concentration 270 nM, RXRa partner concentration 90 nM)
In short: as §1

[9] = tested on: RARa homodimer (NR concentration 270 nM)
In short: as §1

[10] = tested on: RARb:RXRa (NR concentration 270 nM, RXRa partner concentration 90 nM)
In short: as §1

[11] = tested on: RARb homodimer (NR concentration 270 nM)
In short: as §1

[12] = tested on: RARg:RXRa (NR concentration 270 nM, RXRa partner concentration 90 nM)
In short: as §1

[13] = tested on: RARg homodimer (NR concentration 270 nM)
In short: as §1

[14] = tested on: RXRa DBDmut IVT, anti-RXR (DBD mutation: RXRa K156A/R161A, NR concentration 90 nM)
In short: as §1

[15] = tested on: RXRa homodimer (NR concentration 180 nM)
In short: as §1

[16] = tested on: THRa:RXRa (NR concentration 90 nM, RXRa partner concentration 90 nM)
In short: as §1

[17] = tested on: THRa homodimer (NR concentration 90 nM)
In short: as §1

[18] = tested on: VDR homodimer (NR concentration 270 nM)
In short: as §1

| Sequence | PBM binding z-score [1] | PBM binding z-score [2] | PBM binding z-score [3] | PBM binding z-score [4] | PBM binding z-score [5] | PBM binding z-score [6] | PBM binding z-score [7] | PBM binding z-score [8] | PBM binding z-score [9] | PBM binding z-score [10] | PBM binding z-score [11] | PBM binding z-score [12] | PBM binding z-score [13] | PBM binding z-score [14] | PBM binding z-score [15] | PBM binding z-score [16] | PBM binding z-score [17] | PBM binding z-score [18] |
| --- | --- | --- | --- | --- | --- | --- | --- | --- | --- | --- | --- | --- | --- | --- | --- | --- | --- | --- |
| CCTAGTTGGTCAGGAGGTCAAACACCGGATATGA | 1.54 | 3.02 | 0.223 | 0.259 | 3.46 | 4.59 | 2.21 | 5.06 | 2.09 | 3.76 | 4.15 | 5.37 | 4.68 | 1.15 | 5.72 | 3.5 | 1.99 | 3.16 |
| TGGATGAGGTTATAAGATCAGGGAACGTTGCAAA | -0.0803 | 0.649 | 0.558 | 0.341 | 0.81 | 0.986 | 0.518 | 1.34 | 0.465 | 1.25 | 0.465 | 1.53 | 1.24 | 0.341 | 1.97 | 1.91 | 0.397 | 0.65 |
| GTACCAAGGTTAATAGGTCGTTGATGAGTAGGCG | 1.85 | 3.6 | 0.0971 | -0.158 | 2.1 | 1.69 | 0.273 | 2.82 | 0.938 | 2.5 | 2.14 | 3.29 | 2.07 | 0.518 | 2.5 | 1.68 | 0.196 | 0.941 |
| CGTCCAAGTTCAAGGTAACGTAACAGAAAGCAGC | 0.65 | 0.654 | 0.76 | 0.315 | 1.63 | 2.73 | 1.61 | 1.95 | 0.657 | 3.36 | 2.23 | 2.83 | 3.21 | 4.37 | 2.15 | 2.6 | 1.66 | 3.39 |
| TCATATAGGTAAACAGGTGAAAGCCCGTAAGTTA | 4.79 | 4.53 | 1.26 | 0.658 | 0.824 | 0.744 | 0.0524 | 1.07 | 1.58 | 0.738 | 0.749 | 0.546 | 0.364 | 1.2 | 1.64 | 0.571 | 0.487 | -0.138 |
| TCTGACAGGTGAAGGTAACTCAGGTACGCAGTCG | 2.21 | 1.39 | 0.246 | -0.0142 | 0.45 | 0.483 | -0.371 | 0.82 | 0.0675 | 1.28 | 0.819 | 0.644 | 0.639 | 0.827 | 0.901 | 1.5 | 0.158 | 0.222 |
| TTACCAAGGTGAAAGGTCGTTGATGCACGCCTTG | 2.84 | 4.92 | 0.117 | -0.276 | 1.41 | 3.96 | 0.351 | 5.27 | 0.055 | 3.04 | 2.52 | 4.17 | 2.31 | 0.684 | 5.67 | 3.23 | 0.838 | 1.67 |
| CCAGACAGGTGAGAGGTAACTCAGTCTGGTACGC | 1.59 | 1.87 | -0.562 | -0.501 | 0.989 | -0.00466 | -0.224 | 0.194 | 0.0236 | 0.78 | 0.491 | 0.564 | 0.526 | -0.348 | 0.784 | 0.574 | -0.109 | -0.514 |
| ATCGAAAGGTCGTGAGGTGAGCATACAGAAAGGC | 0.297 | 2.79 | 1.33 | 0.333 | 0.137 | 2.77 | 0.261 | 3.85 | 0.316 | 3.89 | 3.19 | 4.58 | 4.26 | 1.12 | 5.3 | 3.45 | 1.68 | 0.917 |
| CCTCGGAGGACAACAGGAGGTCAGAGTTGCCAGA | -0.0815 | 0.313 | -0.9 | -1.99 | 2.15 | 2.36 | 1.11 | 2.64 | 0.759 | 2.83 | 3.77 | 3.42 | 3.26 | 0.349 | 2 | 3.08 | 1.6 | 1.5 |
| TGTCAAAGTTCAAAGGTACCGTAAGTATCCACAC | 0.615 | 4.3 | 1.2 | 0.655 | 1.97 | 5.17 | 3.76 | 4.94 | 0.937 | 4.89 | 4 | 5.69 | 5.77 | 4.44 | 5.81 | 2.65 | -0.264 | 4.24 |
| CCTGCTAGGTCATGGTCAGCAAATCTACAGTATG | 4.25 | 3.63 | 0.173 | -0.183 | 1.03 | 1.15 | -0.302 | 2.22 | 0.017 | 3.7 | 2.81 | 4.02 | 4.6 | 1.74 | 2.84 | 3.09 | 1.37 | 0.339 |
| CCGACTGGGGCATAAGGTAACCATAAGCCAGCCC | 2.94 | 2.7 | -0.714 | -0.986 | 0.375 | -0.534 | -0.805 | 0.0245 | -0.0601 | 0.594 | 0.572 | 0.385 | 0.436 | -0.779 | 0.252 | 1.72 | 1.34 | -0.312 |
| ACTTACGGGTCAACGAGGTTAGAGCACGCGTATA | 3.74 | 4.28 | 0.679 | 0.825 | 2.64 | 4.7 | 1.33 | 4.99 | 0.957 | 4.2 | 3.62 | 5.52 | 5.15 | 2.34 | 5.87 | 3.7 | 0.878 | 2.6 |
| CATAGCAGGCCAATCTGGGTCACTCAAGGCTTGA | 4.39 | 5.66 | -0.292 | -0.125 | 0.261 | 1.03 | -0.436 | 1.25 | -0.301 | 1.65 | 1.85 | 1.44 | 1.57 | -0.0976 | 1.09 | 3.69 | 0.366 | -0.0851 |
